Test results: PubChem BioAssay (Tox21)
“And” between values parts separate entries of the source, which are not always exact repeats. Equal entries are not always repeated. Some structures have more than one record in an assay (separate samples or runs), and their calls can disagree. The source made the active and inactive calls. Entries that show only a call come without a potency. Unless noted, calls come from the whole dose curve; as a rule, active = well fitted curve in the direction sought with a large enough effect in the repeat runs; inconclusive = weak or mixed curves; inactive = no such curve, though single readings can be large; an effect the other way counts as inactive or inconclusive.

How the values were obtained:
[1] = qHTS assay to identify small molecule antagonists of the thyroid receptor (TR) signaling pathway - cell viability counter screen (AID 743064); note: nearly all actives have a fitted effect of over 50% in size; note: potency is the fitted concentration of half-maximal effect
Procedure, shortened: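 Counter screen for cytotoxicity: compound plus T3 (1 nM final) on GH3.TRE-Luc cells, 23.5 h at 37 °C, then fluorescence viability readout with CellTiter-Fluor.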

[2] = qHTS assay to identify small molecule antagonists of the thyroid receptor (TR) signaling pathway (AID 743065); note: nearly all actives have a fitted effect of over 55% in size; note: potency is the fitted concentration of half-maximal effect
Procedure, shortened: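 Antagonism measured as loss of luciferase signal in GH3 cells stably carrying a TRE-luciferase reporter, co-treated with compound and T3 (1 nM final) for 23.5 h at 37 C. Viability was read in the same well by CellTiter-Fluor.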

[3] = tested on: thyroid hormone receptor (rat, GH3 cells); assay: qHTS assay to identify small molecule agonists of the thyroid receptor (TR) signaling pathway (AID 743066; calls by dose curve)
[4] = target: Estrogen receptor (Homo sapiens) (UniProt P03372); assay: qHTS assay to identify small molecule antagonists of the estrogen receptor alpha (ER-alpha) signaling pathway (AID 743069; active = well fitted curve in the direction sought with a large enough effect in the signal ratio in the repeat runs, not every such curve was filed as active; inconclusive = weak or mixed curves, or effect the other way; inactive = no such curve, though single readings can be large or run the other way; the % refers to the signal ratio)
Procedure, shortened: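 Fluorescence intensity from a beta-lactamase FRET substrate served as the read-out. Cells: HEK293 with stably integrated ER-alpha-UAS-bla reporter. Agonist 17beta-estradiol was co-added with compounds; incubation 18 hr at 37C, substrate 2 hr at room temperature.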

[5] = qHTS assay to identify small molecule antagonists of the estrogen receptor alpha (ER-alpha) signaling pathway - cell viability counter screen (AID 743074; calls by dose curve; note: nearly all actives have a fitted effect of over 45% in size)
[6] = target: Estrogen receptor (Homo sapiens) (UniProt P03372); assay: qHTS assay to identify small molecule agonists of the estrogen receptor alpha (ER-alpha) signaling pathway (AID 743075; calls by dose curve; note: potency is the fitted concentration of half-maximal effect)
[7] = target: Estrogen receptor (Homo sapiens) (UniProt P03372); assay: qHTS assay to identify small molecule agonists of the estrogen receptor alpha (ER-alpha) signaling pathway using the BG1 cell line (AID 743079); note: nearly all actives have a fitted effect of over 20% in size; note: potency is the fitted concentration of half-maximal effect
[8] = qHTS assay to identify small molecule antagonists of the estrogen receptor alpha (ER-alpha) signaling pathway using the BG1 cell line (AID 743080; calls by dose curve; note: series mostly up to about 70 µM; nearly all actives have a fitted effect of over 25% in size)
Procedure, shortened: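 Antagonist mode: compounds in DMSO were pinned onto BG1-Luc-4E2 cells alongside 17beta-estradiol agonist, incubated 21.5 h, and ERE-driven luciferase measured with ONE-Glo. Cytotoxicity was multiplexed using CellTiter-Fluor fluorescence.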

[9] = qHTS assay to identify small molecule antagonists of the estrogen receptor alpha (ER-alpha) signaling pathway using the BG1 cell line - cell viability counter screen (AID 743081);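 note: compound given together with 17beta-estradiol as the ER stimulus; series mostly up to about 70 µM; nearly all actives have a fitted effect of over 45% in size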
Aromatase (Homo sapiens) = Aromatase (Homo sapiens) (UniProt P11511); assay: qHTS assay to identify aromatase inhibitors (AID 743083); note: nearly all actives have a fitted effect of over 55% in size; note: potency is the fitted concentration of half-maximal effect
[10] = target: Aryl hydrocarbon receptor (Homo sapiens) (UniProt P35869); assay: qHTS assay to identify small molecule that activate the aryl hydrocarbon receptor (AhR) signaling pathway (AID 743085);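 note: HG2L7.5c1 human HepG2 liver cells with stably integrated DRE-driven firefly reporter; series mostly up to about 70 µM; nearly all actives have a fitted effect of over 15% in size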
Procedure, shortened: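 Measured in HG2L7.5c1 cells: CellTiter-Fluor signal (30 min incubation, 37C) for viability, then luciferase luminescence (30 min, room temperature). Compound contact time was 24 h at 37C, following a 5 h pre-incubation.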

[11] = target: Peroxisome proliferator-activated receptor gamma (Homo sapiens) (UniProt P37231); assay: qHTS assay to identify small molecule agonists of the peroxisome proliferator-activated receptor gamma (PPARg) signaling pathway (AID 743094; active = well fitted activation curve with a large enough effect in the signal ratio in the repeat runs, not every such curve was filed as active; inconclusive = weak or mixed curves, or effect the other way; inactive = no such curve, though single readings can be large or run the other way; the % refers to the signal ratio; note: potency is the fitted concentration of half-maximal effect)
Procedure, shortened: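 Reporter activation was scored by fluorescence of cleaved LiveBLAzer B/G substrate (1 h, room temperature) in PPARg-bla HEK293H cells previously treated 17 h at 37C with DMSO-dissolved compounds.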

[12] = qHTS assay to identify small molecule antagonists of the peroxisome proliferator-activated receptor gamma (PPARg) signaling pathway - cell viability counter screen (AID 743194); conditions: Potency: co-treated with 50 nM rosiglitazone; note: nearly all actives have a fitted effect of over 55% in size
Procedure, shortened: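 Viability was measured as CellTiter-Glo luminescence in GeneBLAzer PPARg UAS-bla HEK293H cells. These cells had been exposed 17 h at 37 C to compounds together with rosiglitazone at 50 nM final, with the beta-lactamase readout taken in the same wells.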

[13] = qHTS assay for small molecule agonists of the antioxidant response element (ARE) signaling pathway (AID 743202; active = well fitted activation curve with a large enough effect in the signal ratio in the repeat runs, not every such curve was filed as active; inconclusive = weak or mixed curves, or effect the other way; inactive = no such curve, though single readings can be large or run the other way; the % refers to the signal ratio)
Procedure, shortened: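 Beta-lactamase reporter activity, read as fluorescence intensity, reflects ARE/Nrf2 pathway induction in HepG2 cells after 16 h compound exposure at 37 C; substrate loading was 2 h at room temperature.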

[14] = qHTS assay for small molecule agonists of the antioxidant response element (ARE) signaling pathway - cell viability counter screen (AID 743203; calls by dose curve; note: nearly all actives have a fitted effect of over 55% in size)
Procedure, shortened: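 Viability counter screen: stably transfected ARE-bla HepG2 line, 16 hrs compound exposure at 37C/5% CO2, ATP-based CellTiter-Glo luminescence measured in the reporter wells.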

[15] = qHTS assay for small molecule activators of the heat shock response signaling pathway - cell viability counter screen (AID 743209); note: nearly all actives have a fitted effect of over 50% in size
Procedure, shortened: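 Viability of HSE-bla HeLa cells is measured with CellTiter-Glo in the wells already used for the reporter read. Compound exposure lasts 5 h at 37 C, and luminescence is read after 30 min at room temperature.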

[16] = qHTS assay for small molecule activators of the heat shock response signaling pathway (AID 743210; active = well fitted activation curve with a large enough effect in the signal ratio in the repeat runs, with a control signal flat, not every such curve was filed as active; inconclusive = weak or mixed curves; the % refers to the signal ratio;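 note: HeLa cells with beta-lactamase reporter driven by heat shock elements; series mostly up to about 63 µM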)
Procedure, shortened: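 Fluorescence from a cleaved B/G FRET substrate (2.5 h, room temp) reports HSE-driven beta-lactamase in HeLa cells treated 5 h at 37 C with DMSO-dissolved compounds.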

[17] = qHTS assay to identify aromatase inhibitors - cell viability counter screen (AID 743084); note: potency is the fitted concentration of half-maximal effect
[18] = qHTS assay to identify small molecule that activate the aryl hydrocarbon receptor (AhR) signaling pathway - cell viability counter screen (AID 743086);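 note: HepG2 liver cells carrying the AhR DRE luciferase reporter; series mostly up to about 70 µM; nearly all actives have a fitted effect of over 45% in size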
Procedure, shortened: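 Cytotoxicity counter screen: CellTiter-Fluor signal (30 min, 37 C) in 4000 HepG2 cells/well carrying the DRE-luciferase reporter, following 24 h compound exposure at 37 C.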

[19] = target: Peroxisome proliferator-activated receptor gamma (Homo sapiens) (UniProt P37231); assay: qHTS assay to identify small molecule antagonists of the peroxisome proliferator-activated receptor gamma (PPARg) signaling pathway (AID 743191; calls by dose curve; note: series mostly up to about 63 µM; nearly all actives have a fitted effect of over 30% in size)
Procedure, shortened: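 Beta-lactamase reporter under UAS control in HEK293H PPARg-bla cells; compound treatment 17 h at 37C. Read-out: fluorescence intensity after 1 h room-temperature incubation with LiveBLAzer B/G FRET substrate.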

Sequence of Aromatase (Homo sapiens) (P11511 whole entry, looked up): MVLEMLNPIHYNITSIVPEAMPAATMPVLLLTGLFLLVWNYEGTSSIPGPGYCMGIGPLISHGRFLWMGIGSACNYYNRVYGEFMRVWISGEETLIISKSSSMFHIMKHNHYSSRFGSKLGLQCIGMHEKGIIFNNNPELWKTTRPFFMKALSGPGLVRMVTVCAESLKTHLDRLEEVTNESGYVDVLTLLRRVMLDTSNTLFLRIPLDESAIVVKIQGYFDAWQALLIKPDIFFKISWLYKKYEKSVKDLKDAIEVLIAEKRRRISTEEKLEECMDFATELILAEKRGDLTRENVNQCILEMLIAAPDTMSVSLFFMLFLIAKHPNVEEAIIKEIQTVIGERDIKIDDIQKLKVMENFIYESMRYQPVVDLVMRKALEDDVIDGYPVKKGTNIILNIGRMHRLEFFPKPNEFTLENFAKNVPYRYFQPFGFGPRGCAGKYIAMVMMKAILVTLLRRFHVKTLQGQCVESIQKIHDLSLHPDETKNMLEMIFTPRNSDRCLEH
Sequence of Estrogen receptor (Homo sapiens) (P03372 whole entry, looked up): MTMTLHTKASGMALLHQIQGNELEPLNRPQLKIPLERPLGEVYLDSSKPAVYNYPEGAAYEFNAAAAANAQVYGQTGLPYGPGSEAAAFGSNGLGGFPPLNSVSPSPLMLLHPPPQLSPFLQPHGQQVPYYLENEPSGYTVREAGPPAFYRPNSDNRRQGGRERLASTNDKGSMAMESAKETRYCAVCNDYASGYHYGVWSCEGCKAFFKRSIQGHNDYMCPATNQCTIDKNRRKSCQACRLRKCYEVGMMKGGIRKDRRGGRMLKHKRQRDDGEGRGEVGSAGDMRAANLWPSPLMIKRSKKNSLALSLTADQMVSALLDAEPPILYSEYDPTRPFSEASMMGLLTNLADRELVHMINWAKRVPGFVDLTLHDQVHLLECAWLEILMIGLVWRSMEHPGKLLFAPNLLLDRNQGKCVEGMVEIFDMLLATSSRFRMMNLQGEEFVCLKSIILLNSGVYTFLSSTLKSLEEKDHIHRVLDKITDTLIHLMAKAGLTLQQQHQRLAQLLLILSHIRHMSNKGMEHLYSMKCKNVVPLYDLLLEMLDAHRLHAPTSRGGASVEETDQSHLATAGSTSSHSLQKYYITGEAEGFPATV
Sequence of Aryl hydrocarbon receptor (Homo sapiens) (P35869 whole entry, looked up): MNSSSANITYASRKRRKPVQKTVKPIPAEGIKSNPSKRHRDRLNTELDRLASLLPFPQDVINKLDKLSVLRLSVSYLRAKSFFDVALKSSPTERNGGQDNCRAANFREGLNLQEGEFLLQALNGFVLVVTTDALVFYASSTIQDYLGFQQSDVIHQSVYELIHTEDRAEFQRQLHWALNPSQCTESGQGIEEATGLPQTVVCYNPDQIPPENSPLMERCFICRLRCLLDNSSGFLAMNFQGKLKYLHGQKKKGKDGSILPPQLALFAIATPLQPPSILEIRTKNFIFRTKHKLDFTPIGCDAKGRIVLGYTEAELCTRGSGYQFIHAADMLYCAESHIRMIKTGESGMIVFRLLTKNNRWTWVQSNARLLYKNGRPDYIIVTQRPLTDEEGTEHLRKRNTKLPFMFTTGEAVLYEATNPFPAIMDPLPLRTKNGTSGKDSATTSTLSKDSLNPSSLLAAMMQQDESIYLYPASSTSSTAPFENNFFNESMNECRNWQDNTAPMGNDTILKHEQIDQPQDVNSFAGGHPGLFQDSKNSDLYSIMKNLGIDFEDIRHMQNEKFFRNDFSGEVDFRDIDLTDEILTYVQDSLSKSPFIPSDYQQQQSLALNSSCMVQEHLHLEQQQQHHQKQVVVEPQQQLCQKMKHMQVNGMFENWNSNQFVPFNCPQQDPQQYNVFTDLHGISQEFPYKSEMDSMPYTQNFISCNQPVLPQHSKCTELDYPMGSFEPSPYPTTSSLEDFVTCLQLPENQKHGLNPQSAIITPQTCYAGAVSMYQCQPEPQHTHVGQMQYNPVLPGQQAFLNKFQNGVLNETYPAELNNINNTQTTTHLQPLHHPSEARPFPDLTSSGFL
Sequence of Peroxisome proliferator-activated receptor gamma (Homo sapiens) (P37231 whole entry, looked up): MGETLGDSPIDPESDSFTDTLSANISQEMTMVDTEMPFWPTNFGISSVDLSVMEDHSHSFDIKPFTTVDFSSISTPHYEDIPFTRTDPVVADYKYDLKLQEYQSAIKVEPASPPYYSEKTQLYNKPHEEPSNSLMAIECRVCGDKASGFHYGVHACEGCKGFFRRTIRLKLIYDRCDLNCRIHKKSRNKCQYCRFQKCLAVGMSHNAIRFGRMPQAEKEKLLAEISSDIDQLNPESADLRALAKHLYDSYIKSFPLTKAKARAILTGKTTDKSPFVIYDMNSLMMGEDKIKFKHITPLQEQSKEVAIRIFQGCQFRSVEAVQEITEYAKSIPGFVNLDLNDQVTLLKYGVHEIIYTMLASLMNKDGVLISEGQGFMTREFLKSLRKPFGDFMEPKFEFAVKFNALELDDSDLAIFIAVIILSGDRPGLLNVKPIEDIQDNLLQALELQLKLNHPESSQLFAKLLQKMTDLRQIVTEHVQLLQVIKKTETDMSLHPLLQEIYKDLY

Row | Structure (SMILES) | Potency [1] | Potency [2] | Potency [3] | Potency [4] | Potency [5] | Potency [6] | Potency [7] | Potency [8] | Potency [9] | Potency (Aromatase (Homo sapiens)) | Potency [10] | Potency [11] | Potency [12] | Potency [13] | Potency [14] | Potency [15] | Potency [16] | Potency [17] | Potency [18] | Potency [19]
1 | O=C(O)C(F)(F)C(F)(F)C(F)(F)C(F)(F)C(F)(F)F | inactive | inactive | inactive | inactive | inactive | inactive | inactive | inactive | inactive | inactive | inactive | inactive | inactive | inactive | inactive | inactive | inactive | – | – | –
2 | COCc1cnc(C2=NC(C)(C(C)C)C(=O)N2)c(C(=O)O)c1 (stereo not given) | inactive | inactive | inactive | inactive | inactive | inactive | inactive | – | inactive | inactive | inactive | inactive | inactive | – | inactive | inactive | inactive | inactive | inactive | inactive
3 | C[C@H]1O[C@H](OC2[C@@H](O)[C@@H](O)C(O)[C@H](O)[C@H]2O)[C@@H](N)C[C@@H]1N=C(N)C(=O)O (stereo not given in full) | inactive | inactive | inactive | inactive | inactive | inactive | inactive | – | inactive | inactive | inactive | inactive | inactive | – | inactive | inactive | inactive | inactive | inactive | inactive
4 | CCSCc1ccccc1OC(=O)NC | inactive | inactive | inactive | inactive | inactive | inactive | inactive | inactive | inactive | inactive | inactive | inactive | inactive | inactive | inactive | inactive | inactive | inactive | inactive | inactive
5 | C=CC(=O)NC(C)(C)CC(C)=O | inactive | inactive | inactive | inactive | inactive | inactive | inactive | inactive | inactive | inactive | inactive | inactive | inactive | inactive | inactive | inactive | inactive | inactive | inactive | –
6 | C1CS1 | inactive | inactive | inactive | inactive | inactive | inactive | inactive | inactive | inactive | inactive | inactive | inactive | inactive | inactive | inactive | inactive | inactive | inactive | inactive | inactive
7 | C[N+](C)(C)CC1CO1 (stereo not given) | inactive | inactive | inactive | inactive | inactive | inactive | inactive | – | inactive | inactive | inactive | inactive | inactive | inactive | inactive | inactive | inactive | inactive | inactive | inactive
8 | CN[C@@H](C)[C@H](O)c1ccccc1 | inactive | inactive | inactive | inactive | inactive | inactive | 26.6 µM (active) | – | inactive | inactive | inactive | inactive | inactive | inactive | inactive | inactive | inactive | inactive | inactive | inactive
9 | CCNC(=O)NC(=O)/C(C#N)=N/OC | inactive | inactive | inactive | inactive | inactive | inactive | inactive | inactive | inactive | inactive | inactive | inactive | – | – | inactive | inactive | inactive | inactive | inactive | inactive
10 | CCC(C)Cl (stereo not given) | inactive | inactive | inactive | inactive | inactive | inactive | inactive | inactive | inactive | inactive | – | inactive | inactive | inactive | inactive | inactive | inactive | inactive | inactive | inactive
11 | CC(C)(c1ccccc1)c1cc(-n2nc3ccccc3n2)c(O)c(C(C)(C)c2ccccc2)c1 | inactive | inactive | inactive | inactive | inactive | inactive | inactive | inactive | inactive | inactive | inactive | inactive | – | inactive | inactive | inactive | inactive | inactive | inactive | –
12 | NC(=O)CF | inactive | inactive | inactive | – | inactive | inactive | inactive | inactive | inactive | inactive | inactive | inactive | inactive | inactive | inactive | inactive | inactive | inactive | inactive | inactive
13 | CN(C1CCCCC1)C1CCCCC1 | inactive | inactive | inactive | – | inactive | inactive | inactive | inactive | inactive | inactive | inactive | inactive | inactive | inactive | inactive | inactive | inactive | inactive | inactive | inactive
14 | COP(=O)(OC)OC(Br)C(Cl)(Cl)Br (stereo not given) | 54.5 µM (active) and 61.1 µM (active) | 54.5 µM (active) and 48.6 µM (active) | inactive | – | inactive | 61.7 µM [inconclusive] (active) and inactive | inactive | – | inactive | 61.2 µM (active) and 61.1 µM (active) | inactive | 54.9 µM (active) | – | – | inactive | inactive | inactive | 48.6 µM (active) | inactive | –
15 | CCC1(CC)C(=O)NC(=O)NC1=O | inactive | inactive | inactive | – | inactive | inactive | inactive | – | inactive | inactive | inactive | inactive | inactive | – | inactive | inactive | inactive | inactive | inactive | inactive
